Measurements: PubChem BioAssay (NCATS)
Inconclusive results are not listed. Entries that show only a call come without a potency. Calls of active or inactive are those of the source. Calls come from the whole dose curve; as a rule, active = well fitted curve in the direction sought with a large enough effect; inconclusive = small, poorly fitted or top-dose-only effect, or another doubt; inactive = no such curve, though single readings can be large; an effect the other way counts as inactive or inconclusive.

How the values were obtained:
[1] = target: Ubiquitin carboxyl-terminal hydrolase 1 (Homo sapiens) (UniProt O94782); assay: Inhibitors of USP1/UAF1: Pilot qHTS (AID 504865); note: nearly all actives have a fitted effect of over 35% in size; note: potency is the fitted concentration of half-maximal effect
How it was run: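 In 50mM HEPES pH 7.8 containing 0.5mM EDTA, 1mM TCEP, 0.1 mg/ml BSA and 0.01% Tween-20, 1nM USP1/UAF1 is exposed to compound for 15 min, then Ub-Rho (150nM final) is added and fluorescence is read over time.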

[2] = target: Luciferin 4-monooxygenase (Photinus pyralis) (UniProt P08659); assay: Biochemical firefly luciferase enzyme assay for NPC (AID 624030);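 note: purified P. pyralis luciferase at 10 nM with luciferin and ATP substrate; nearly all actives have a fitted effect of over 70% in size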
How it was run: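 Counter-screen for direct inhibition of the luciferase enzyme by approved-drug library compounds, run at 10 nM enzyme in 50 mM Tris acetate (final). Luminescence was read within 5 min of enzyme-buffer addition and normalized to PTC124 versus DMSO (0%).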

[3] = S16 Schwann cell PMP22 intronic element firefly luciferase assay (AID 624032); note: nearly all actives have a fitted effect of over 30% in size; note: potency is the fitted concentration of half-maximal effect
How it was run: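 Rat S16 Schwann cells stably carrying a PMP22 intronic element-driven Fluc reporter were seeded overnight, then exposed to compounds for 24 h at 37 °C. Luminescence was normalized to PTC124 (positive control) and DMSO (0% activity).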

DFO2036 = assay: qHTS profiling for inhibitors of Plasmodium falciparum proliferation (AID 504749); note: nearly all actives have a fitted effect of over 60% in size; note: potency is the fitted concentration of half-maximal effect; conditions: P. falciparum in erythrocytes, SYBR Green DNA, 72 h; series mostly up to 28.7 µM
How it was run: (§1)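 Fluorescence of SYBR Green-bound parasite DNA, read at 485/535 nm, served as the growth measure. Infected erythrocytes were cultured with compound 72 h; artemisinin (0.29 uM) and DMSO wells defined the normalization range.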

DIV14 = assay: as above; conditions: P. falciparum in erythrocytes, SYBR Green DNA, 72 h; series mostly up to 28.7 µM
How it was run: as §1

W2 = assay: as above; conditions: P. falciparum in erythrocytes, SYBR Green DNA, 72 h; series mostly up to 28.7 µM
How it was run: as §1

[4] = target: Tumor susceptibility gene 101 protein (Homo sapiens) (UniProt Q99816); assay: qHTS Assay for Iinhibitors of HIV-1 Budding by Blocking the Interaction of PTAP/TSG101: Hit Validation (AID 651600); note: nearly all actives have a fitted effect of over 70% in size
How it was run: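 Compounds are added to the Tsg101 binding domain (10 uM final) in pH 7.5 HEPES buffer. FITC-PTAP peptide follows at 50 nM final. After 20 min at r.t., polarized FITC emission is measured.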

[5] = target: Cytochrome P450 3A4 (Homo sapiens) (UniProt P08684); assay: qHTS Assay for Inhibitors and Substrates of Cytochrome P450 3A4 (AID 884); note: nearly all actives have a fitted effect of over 50% in size
How it was run: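 Luminescent readout of luciferin produced by CYP3A4 (20 nM) dealkylation of Luciferin-PPXE, 25 uM (its KM). NADPH-driven reaction ran 60 min at RT after 10 min compound preincubation; data scaled to 57 uM ketoconazole as 100% inhibition.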

[6] = Confirmation and Secondary Assay for Modulators of Hemoglobin Beta Chain Splicing at IVS2 654 locus (AID 910);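 note: per-well total GFP intensity by laser scanning cytometry after 2-day treatment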
How it was run: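 HeLa cells stably carrying EGFP interrupted by mutant beta-globin IVS2-654 intron (CMV-driven) were treated with compound for 2 days at 37C; corrected splicing was scored as total peak GFP intensity per well (488 nm excitation, 500-520 nm emission).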

Chain of Luciferin 4-monooxygenase (Photinus pyralis) (P08659 whole entry, looked up): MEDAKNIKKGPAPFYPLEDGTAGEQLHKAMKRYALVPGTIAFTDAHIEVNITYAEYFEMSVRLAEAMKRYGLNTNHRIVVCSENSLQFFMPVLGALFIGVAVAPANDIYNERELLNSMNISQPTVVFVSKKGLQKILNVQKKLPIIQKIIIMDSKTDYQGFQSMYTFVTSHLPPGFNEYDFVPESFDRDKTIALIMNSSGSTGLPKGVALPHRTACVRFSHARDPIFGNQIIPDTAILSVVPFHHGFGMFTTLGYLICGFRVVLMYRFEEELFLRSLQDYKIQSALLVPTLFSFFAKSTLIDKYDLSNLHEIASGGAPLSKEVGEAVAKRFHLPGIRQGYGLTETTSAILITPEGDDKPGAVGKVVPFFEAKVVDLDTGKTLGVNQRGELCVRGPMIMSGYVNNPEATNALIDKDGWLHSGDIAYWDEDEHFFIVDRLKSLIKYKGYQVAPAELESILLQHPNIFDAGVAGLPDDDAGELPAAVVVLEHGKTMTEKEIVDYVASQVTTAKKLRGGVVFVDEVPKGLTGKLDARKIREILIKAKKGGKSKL
Chain of Cytochrome P450 3A4 (Homo sapiens) (P08684 whole entry, looked up): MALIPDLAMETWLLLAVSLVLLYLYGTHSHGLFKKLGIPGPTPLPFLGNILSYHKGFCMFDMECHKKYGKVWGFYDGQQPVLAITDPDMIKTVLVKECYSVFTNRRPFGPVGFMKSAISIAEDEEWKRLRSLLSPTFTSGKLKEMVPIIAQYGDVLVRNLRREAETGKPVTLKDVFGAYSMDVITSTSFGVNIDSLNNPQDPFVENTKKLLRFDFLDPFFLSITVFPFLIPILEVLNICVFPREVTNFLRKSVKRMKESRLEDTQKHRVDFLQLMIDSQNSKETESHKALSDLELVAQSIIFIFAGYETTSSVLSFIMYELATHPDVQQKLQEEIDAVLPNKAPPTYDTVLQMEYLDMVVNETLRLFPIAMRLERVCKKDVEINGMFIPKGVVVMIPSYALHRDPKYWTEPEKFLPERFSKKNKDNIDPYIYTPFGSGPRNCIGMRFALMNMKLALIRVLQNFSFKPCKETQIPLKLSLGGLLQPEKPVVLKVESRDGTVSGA
Chain of Ubiquitin carboxyl-terminal hydrolase 1 (Homo sapiens) (O94782 whole entry, looked up): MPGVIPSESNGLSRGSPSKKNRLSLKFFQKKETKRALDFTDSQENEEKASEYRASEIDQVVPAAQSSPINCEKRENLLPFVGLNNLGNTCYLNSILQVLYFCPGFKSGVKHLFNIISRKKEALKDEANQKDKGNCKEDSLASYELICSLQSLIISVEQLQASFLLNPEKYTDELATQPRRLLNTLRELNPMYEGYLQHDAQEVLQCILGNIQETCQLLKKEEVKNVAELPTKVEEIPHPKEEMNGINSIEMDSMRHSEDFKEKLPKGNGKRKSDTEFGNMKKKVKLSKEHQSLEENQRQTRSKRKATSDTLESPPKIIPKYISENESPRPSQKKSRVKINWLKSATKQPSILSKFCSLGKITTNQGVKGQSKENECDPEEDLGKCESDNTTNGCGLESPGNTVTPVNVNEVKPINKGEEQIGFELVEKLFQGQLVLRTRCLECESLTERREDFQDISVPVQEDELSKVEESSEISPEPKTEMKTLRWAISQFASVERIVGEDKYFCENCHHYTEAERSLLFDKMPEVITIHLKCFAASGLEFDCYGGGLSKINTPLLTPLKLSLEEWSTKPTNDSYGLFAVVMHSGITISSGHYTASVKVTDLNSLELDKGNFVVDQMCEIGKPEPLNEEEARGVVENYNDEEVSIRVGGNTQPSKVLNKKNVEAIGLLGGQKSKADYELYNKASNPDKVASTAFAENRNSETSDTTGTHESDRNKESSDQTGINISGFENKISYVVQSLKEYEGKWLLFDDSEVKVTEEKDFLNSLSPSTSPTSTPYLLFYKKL
Chain of Tumor susceptibility gene 101 protein (Homo sapiens) (Q99816 whole entry, looked up, the tested form may be a part): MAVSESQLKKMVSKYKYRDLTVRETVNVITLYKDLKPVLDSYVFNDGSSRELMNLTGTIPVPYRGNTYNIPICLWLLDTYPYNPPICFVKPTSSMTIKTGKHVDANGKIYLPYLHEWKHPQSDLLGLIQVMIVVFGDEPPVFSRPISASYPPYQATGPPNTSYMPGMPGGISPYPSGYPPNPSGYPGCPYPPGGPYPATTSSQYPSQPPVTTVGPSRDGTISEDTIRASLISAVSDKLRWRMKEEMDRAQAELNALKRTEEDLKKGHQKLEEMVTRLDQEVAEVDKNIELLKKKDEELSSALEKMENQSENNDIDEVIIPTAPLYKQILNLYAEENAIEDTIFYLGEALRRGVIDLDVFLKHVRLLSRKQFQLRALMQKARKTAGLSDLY

Structure (SMILES)	Potency [1]	Potency [2]	Potency [3]	Potency (DFO2036)	Potency (DIV14)	Potency (W2)	Potency [4]	Potency [5]	Potency [6]
NCCCCC(N)C(=O)O (stereo unspecified)	inactive	inactive	inactive	inactive	inactive	inactive	–	–	–
COc1cccc2c1C(=O)c1c(O)c3c(c(O)c1C2=O)C[C@@](O)(C(=O)CO)C[C@@H]3OC1CC(N)C(O)C(C)O1 (stereo partly specified)	50100 nM (active)	inactive	inactive	–	1690 nM (active)	675 nM (active)	inactive	–	–
O=C(O)c1ccc(N[C@@H]2OC[C@@H](O)[C@@H](O)[C@@H]2O)cc1	inactive	inactive	inactive	–	inactive	inactive	–	–	–
NC(=O)OC[C@@H]1[C@H](NC(=O)/C(=N/OCC(=O)O)c2csc(N)n2)C(=O)N1S(=O)(=O)O	inactive	–	inactive	inactive	inactive	–	–	–	–
CCN(CC)CC(=O)Nc1c(C)cc(C)cc1C	inactive	inactive	inactive	–	inactive	–	–	–	–
CNC(=O)C(N)CSC(C)C1=C(C)c2cc3[n-]c(cc4nc(cc5[n-]c(cc1n2)c(C)c5CCC(=O)O)C(CCC(=O)O)=C4C)c(C)c3C(C)SCC(N)C(=O)NC.[Fe+2] (stereo unspecified)	inactive	inactive	inactive	–	inactive	inactive	–	–	–
OCC1OC(O)C(O)C(O)C1O (stereo unspecified)	inactive	inactive	inactive	inactive	–	–	–	–	–
OCC1O[C@H](Oc2ccc(O)cc2)C(O)C(O)C1O (stereo partly specified)	inactive	inactive	inactive	inactive	inactive	inactive	–	inactive	inactive
CCCCCCCCCCCCCCCC(=O)OC[C@H](O)[C@H]1OC[C@@H](O)[C@@H]1O	inactive	inactive	–	inactive	–	inactive	–	–	–
CC1OC(OCC2OC(Oc3c(-c4ccc(OCCO)c(OCCO)c4)oc4cc(OCCO)cc(O)c4c3=O)C(O)C(O)C2O)[C@@H](O)C(O)C1O (stereo partly specified)	inactive	inactive	inactive	–	inactive	inactive	–	inactive	inactive
OCC(CO)NC1C[C@](O)(CO)[C@@H](O)[C@H](O)[C@H]1O (stereo partly specified)	inactive	inactive	inactive	inactive	inactive	inactive	–	–	–
CC1(C)SC2C(NC(=O)C(C(=O)O)c3ccccc3)C(=O)N2C1C(=O)O (stereo unspecified)	inactive	inactive	inactive	–	inactive	inactive	–	inactive	inactive
O=[N+]([O-])O[C@H]1CO[C@H]2[C@@H]1OC[C@H]2O	inactive	inactive	inactive	–	inactive	inactive	–	–	–
COc1cc2c(cc1O)CCN[C@@]21CS[C@H]2c3c(OC(C)=O)c(C)c4c(c3C(COC1=O)N1C2C2c3c(cc(C)c(OC)c3O)CC([C@@H]1O)N2C)OCO4 (stereo partly specified)	–	inactive	inactive	–	0.4 nM (active)	0.4 nM (active)	–	–	–
CC(=O)OCC(=O)[C@@]1(O)CCC2C3C[C@H](C)C4=CC(=O)C=CC4(C)C3C(O)CC21C (stereo partly specified)	inactive	–	inactive	inactive	–	inactive	–	–	–
CN(C)CC/C=C1\c2ccccc2COc2ccc(CC(=O)O)cc21	inactive	inactive	inactive	–	inactive	–	–	–	–
CC1(C)C2CC[C@]1(C)[C@@H](O)C2	inactive	–	–	–	inactive	inactive	–	–	–
CCCCC(=O)OCC(=O)[C@]1(O)Cc2c(O)c3c(c(O)c2[C@H](OC2CC(NC(=O)C(F)(F)F)C(O)C(C)O2)C1)C(=O)c1c(OC)cccc1C3=O (stereo partly specified)	–	inactive	721 nM (active)	2510 nM (active)	1690 nM (active)	1510 nM (active)	–	–	–
CN[C@H](C)CCC=C(C)C	inactive	inactive	inactive	–	151 nM (active)	47.8 nM (active)	–	–	–
NC(C(=O)O)c1ccc(O)cc1 (stereo unspecified)	inactive	inactive	inactive	–	inactive	inactive	–	–	–
CCCC(=O)O[C@]1(C(=O)COC(C)=O)CC[C@H]2C3C[C@H](F)C4=CC(=O)C=CC4(C)[C@@]3(F)[C@@H](O)CC21C (stereo partly specified)	–	inactive	inactive	inactive	–	–	–	–	–
CC(CCC(=O)O)C1CCC2C3C(=O)C[C@@H]4CC(=O)CC[C@@]4(C)C3CC(=O)[C@]12C (stereo partly specified)	inactive	–	inactive	inactive	–	–	–	–	inactive
COC1CC2CCC(C)[C@](O)(O2)C(=O)C(=O)N2CCCCC2C(=O)OC(C(C)CC2CCC(O)C(OC)C2)CC(=O)C(C)/C=C(/C)C(O)C(OC)C(=O)C(C)CC(C)C=CC=C/C=C\1C (stereo partly specified)	–	inactive	–	1410 nM (active)	1510 nM (active)	675 nM (active)	–	–	–
CC1(C(=O)O)CCC2(C)CCC3(C)C(=CC(=O)C4C5(C)CCC(O)C(C)(C)C5CCC43C)C2C1 (stereo unspecified)	–	inactive	inactive	inactive	inactive	inactive	–	–	–
O=C1C(I)=CC(=C(c2cc(I)c(O)c(I)c2)c2ccccc2C(=O)O)C=C1I	–	–	–	–	inactive	inactive	–	–	–
C[n+]1c2cc(N)ccc2cc2ccc(N)cc21	–	inactive	–	–	213 nM (active)	757 nM (active)	–	–	–
CO/N=C(/C(=O)N[C@@H]1C(=O)N2C(C(=O)O)=C(CSc3nc(C)c(CC(=O)O)s3)CS[C@H]12)c1csc(N)n1	inactive	–	inactive	–	inactive	inactive	–	–	–
